The results in this text go back to PubChem BioAssay AID686979 (National Center for Advancing Translational Sciences (NCATS), 2013).

Each structure is given as a SMILES string. “And” between values parts separate entries of the source, which are not always exact repeats. Equal entries are not always repeated. Out of some 420,000 compounds screened, about 50,000 (12%) were called active. Another 26% or so got no clear call; they are omitted. This excerpt belongs to a sample that is enriched for actives. Values without a mark were called inactive. Calls follow the shape of the dose curve; as a rule, active = well fitted inhibition curve with a large enough effect; inconclusive = small, poorly fitted or top-dose-only effect; inactive = flat fitted curve, though single readings scatter.
% is scaled to controls: 0 for no effect and ±100 for the full control effect; potency is read from the fitted curve at half-maximal effect.

The test in a line: qHTS for Inhibitors of human tyrosyl-DNA phosphodiesterase 1 (TDP1): qHTS in cells in presence of CPT. Also: nearly all actives have a fitted effect of over 55% in size. The following applies: chicken DT40 Tdp1-/-;hTDP1 cells + 20 nM CPT, ATP luminescence, 48 h; series mostly up to 46.2 µM; activity change, negative = growth inhibition: at the top concentration. A digest of the protocol: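 Cell growth measured by CellTiter-Glo luminescence after a minimum 48 h, 37 C compound exposure with 20 nM CPT in Tdp1-knockout DT40 cells stably expressing hTDP1, seeded 400/well; qHTS titration format.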
(qHTS replaces the single test concentration by a dilution series.)
For `CC(C)(C)c1ccc(S(=O)(=O)Nc2ccc(O)c(Sc3nc4ccccc4s3)c2)cc1`, the Potency is 18.4 µM (active).
Regarding `CN1CCc2cc3c(cc2[C@H]1[C@@H]1OC(=O)c2c1ccc1c2OCO1)OCO3`, the “activity change, negative = growth inhibition” value is 1.03%.
On the same count and under the same terms, the same measure for `Cc1cc(OCc2cc(C(=O)O)oc2C)c2c3c(c(=O)oc2c1)CCCC3`: -16%; for `CC(=O)N(C1=NCCCS1)c1ccccc1F`: -4.78%.
`N[C@@H](Cc1c[nH]c2ccccc12)c1nnc(SCc2c(F)cccc2Cl)o1`: the “activity change, negative = growth inhibition” value is -13%.
In the case of `O=C(c1cc(S(=O)(=O)N2CCOCC2)ccc1F)N1CCC2(CC1)OCCO2`, the “activity change, negative = growth inhibition” value was -22%.
For `COc1ccc2[nH]cc(CCNCc3ccc(Br)cc3)c2c1`, the Potency was 13 µM (active).
As for `O=[N+]([O-])c1ccc(Cl)c(Cl)c1`, the “activity change, negative = growth inhibition” value was 8.09%.
The same measure, in the same setting: the figure for `CCC(C)n1c(O)c(/C=N/Nc2nc3c(c(=O)n(C)c(=O)n3C)n2C)c(=O)[nH]c1=S` (configuration not stated) is -24.8%.
On to `CCCCCCN=C(CC)c1c(O)n(CCCC)c(=O)[nH]c1=O`, for which the Potency is 14.6 µM (active).
Consider `Cc1ccc(S(=O)(=O)N(C)c2ccc(C(=O)NCC3(N(C)C)CCCCC3)cc2)cc1`, for which the “activity change, negative = growth inhibition” value was -16.2%.
The same measure, in the same setting: the same measure for `O=c1[nH]c(=S)n(C2CC2)c(O)c1/C=N/N1CCOCC1`: 2.09%; for `C/C(CCc1c[nH]c2ccccc12)=N\O`: -8.5%; for `CC=C(C)C(=O)OC1CCN2CC=C(COC(=O)C(O)(C(C)OC)C(C)(C)O)C12` (configuration not stated): -7.32%.
Still for that read-out and setting: the figure for `CC[N+]1(C)CCCC(OC(=O)C(O)(c2ccccc2)c2ccccc2)C1` (configuration not stated) is -22.2%.
Consider `CC[C@]1(O)C(=O)OCc2c1cc1n(c2=O)Cc2cc3ccccc3nc2-1`, for which the Potency was 0.0168 µM (active).
Turning to `CCNc1nc2[nH]c(=O)c3c(c2s1)OC(N)=C(C#N)C3c1cccs1` (configuration not stated), the “activity change, negative = growth inhibition” value was -26.8%.
The same measure, in the same setting: the figure for `Cc1ccsc1C(=O)C1CCCN(Cc2ccc(O)cc2)C1` (configuration not stated) is 0.994%.
Take `COc1ccc(NC(=O)c2cn(CCC#N)nc2-c2ccc([N+](=O)[O-])cc2)cc1`: the “activity change, negative = growth inhibition” value is 0.387%.
The same measure, in the same setting: the figure for `N[C@H](C(=O)O)c1cc(=O)[nH]o1` is -1.29%; for `CN(C)c1nc(N(C)C)nc(N(C#N)CCCl)n1` it is -12.5%.
Same read-out and setting: the same measure for `NC(=O)Nc1cccc(C(F)(F)F)c1`: -5.71%.
Turning to `CN1C2C=C(N(C(=O)c3ccc(Cl)cc3)c3ccccc3)CC1CC2` (configuration not stated), the “activity change, negative = growth inhibition” value is -11.7%.
Still for that read-out and setting: the same measure for `CC(=NC1CCN(Cc2ccccc2)CC1)c1c(O)n(C)c(=O)n(C)c1=O`: 2.92%.
For the compound `O=c1[nH]c(=S)[nH]c(O)c1/C=C1\C=Nc2ccccc21`, the Potency is 7.31 µM (active).
On the same count and under the same terms, the entry for `C[N+]1(C)CCOC(O)(c2ccc(-c3ccc(C4(O)C[N+](C)(C)CCO4)cc3)cc2)C1` (configuration not stated) is “inactive”.
As to `Cc1nc2ccccc2c(=O)n1-c1ccc(Cl)cc1Cl`, the Potency was 13 µM (active).
For the compound `COC(=O)C1=C(c2cc3ccccc3o2)C[C@@H]2CC[C@H]1N2C(=O)NC1CCCCC1`, the Potency is 18.4 µM (active).
On to `Cn1cc(/C=C/c2nc3ccccc3c(=O)n2-c2ccccc2)c2ccccc21`, for which the Potency was 10.3 µM (active).
In the case of `COc1ccc(NC(=O)N2Cc3ccccc3-n3nncc3C2)cc1`, the “activity change, negative = growth inhibition” value was -22.9%.
Turning to `CC(C)c1ccc(OCC(=O)N2CCCN(C)CC2)cc1`, the “activity change, negative = growth inhibition” value is -3.5%.
The same measure, in the same setting: the same measure for `Cc1ccccc1N1C(=O)NC(=O)/C(=C\c2cc(C)n(C)c2C)C1=O`: -20.2%.
On to `O=C1NCN(c2ccccc2)C12CCN(C(c1cccs1)c1nnnn1C1CCCCC1)CC2` (configuration not stated), for which the Potency is 16.4 µM (active).
In the case of `O=C(CCN1CCCCC1)NCC(=O)Nc1ccc(Br)cc1C(=O)c1ccccc1`, the Potency is 18.4 µM (active).
Same read-out and setting: the figure for `c1ccc2c(c1)[I+]c1ccccc1-2` is 33.5 nM (active) and 15.8 nM (active) and 79.4 nM (active).
In the case of `CC(=O)Nc1cc(-c2cccc(CO)c2)cn2c(-c3cccc(C(F)(F)F)c3)cnc12`, the Potency is 11.6 µM (active).
For `CC(=O)N1CN2CN(C(C)=O)CC(C(=O)c3ccc(Br)cc3)(C2)C1`, the “activity change, negative = growth inhibition” value was 11.5%.
Still for that read-out and setting: the same measure for `Cc1ccc(-c2cc(C(=O)N3CCC4(CC3)OCCO4)no2)cc1`: -14.7%.
`CN(C)CC1Oc2ccccc2OC1(O)c1ccccc1` (configuration not stated): the Potency is 2.06 µM (active).
Regarding `COP(=O)(NS(=O)(=O)c1ccccc1)OC`, the “activity change, negative = growth inhibition” value is 2.59%.
As to `O=C(O)COc1ccccc1/C=C1\C(=O)NC(=O)N(CCC2=CCCCC2)C1=O`, the “activity change, negative = growth inhibition” value is 18.2%.
On to `COC(=O)[C@@]12C[C@@H](CC(=O)NCc3cccc(C(F)(F)F)c3)C(=O)N(Cc3ccco3)C1=CCC(C)(C)C2`, for which the Potency was 20.6 µM (active).
For `CCOC(=O)c1c(C)c(C(=O)N2CCC3(CC2)OCCO3)c(C)n1CC`, the “activity change, negative = growth inhibition” value is -15.2%.
On the same count and under the same terms, the figure for `COc1ccccc1OC(=O)c1ccc(C)c(S(=O)(=O)N2CCOCC2)c1` is -2.39%.
On the same count and under the same terms, the figure for `COc1ccc(NC(=O)N2CCC3(CC2)OCCO3)c(OC)c1` is 6.26%.
Turning to `Oc1cc2c(cc1CN1CCN(c3ccccc3)CC1)OCO2`, the “activity change, negative = growth inhibition” value was 3.27%.
As to `O=C(COC(=O)c1ccccc1)Nc1ccc(Cl)cc1C(=O)c1ccccc1`, the “activity change, negative = growth inhibition” value is -11%.
